# Compounds with a hit are over-represented: about 8% of the library has one in this group of screens.
# Gal4-VP16 FLuc: inhibits Gal4-VP16 luciferase reporter, ROR gamma counter-screen. Drosophila S2 Gal4-VP16 UAS-luciferase, luminescence, 20 h. 3.5% of 310,000 active. Potency, µM (series often up to 53.6 µM), for the others: at the highest dose activity, negative = inhibition, hits mostly inhibitors;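 also: Gal4-VP16 expression switched on by copper sulfate through the metallothionein promoter; potency is read from the fitted curve at half-maximal effect; nearly all actives have a fitted effect of over 50% in size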
# FBPA coupling cs: inhibits coupling enzyme system, counter-screen for aldolase hits; coupling enzyme system counterscreen, AmpLite Red fluorescence; activity change, negative = inhibition, % at 58.2 µM, hits read low; 0.67% of 290,000 active; AID 2472; in the data active = activity change below about -30%
#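 Coupling enzymes only (glyceraldehyde-3-phosphate) + compound, at 57.5 uM final, 10 min RT; add substrate/coupling/AmpLite Red mix, 20 min RT; fluorescence ex 525/em 598 nm. Actives flag coupling-system interference.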
# RORg inh: blocks mouse ROR gamma transcriptional activity | 5.4% of 310,000 active | Drosophila S2 Gal4-RORgamma UAS-luciferase reporter, 20 h | Potency, µM (doses to about 53.6 µM), for the others: at the top dose activity change, negative = inhibition, hits mostly inhibitors | P51450 | AID 2551; also: potency is read from the fitted curve at half-maximal effect; nearly all actives have a fitted effect of over 60% in size
# Target sequence (P51450 whole entry, looked up, the tested form may be a part): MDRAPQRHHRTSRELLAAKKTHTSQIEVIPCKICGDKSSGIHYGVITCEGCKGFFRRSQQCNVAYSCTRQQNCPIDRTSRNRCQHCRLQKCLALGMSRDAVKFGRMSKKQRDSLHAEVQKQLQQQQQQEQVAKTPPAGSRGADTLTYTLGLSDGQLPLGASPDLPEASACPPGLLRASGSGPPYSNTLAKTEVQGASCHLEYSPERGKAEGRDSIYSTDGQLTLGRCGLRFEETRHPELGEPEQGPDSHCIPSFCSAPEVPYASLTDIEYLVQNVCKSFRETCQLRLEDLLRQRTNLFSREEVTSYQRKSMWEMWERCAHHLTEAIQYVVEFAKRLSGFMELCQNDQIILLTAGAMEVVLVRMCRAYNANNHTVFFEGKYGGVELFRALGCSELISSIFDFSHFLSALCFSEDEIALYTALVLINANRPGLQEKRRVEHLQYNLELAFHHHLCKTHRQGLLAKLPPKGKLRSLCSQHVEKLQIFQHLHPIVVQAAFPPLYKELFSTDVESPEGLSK
#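 Stable Schneider cell line, Gal4 DNA-binding domain fused to ROR gamma, UAS-luciferase. Cmpd 1 hr RT → CuSO4 700 uM final → 20 hr RT → luciferase reagent 10 min → luminescence.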
# ELG1 DNA repair: blocks ELG1-dependent DNA repair in HEK293T cells | HEK293T ELG1-luciferase reporter, luminescence, 16 h; DNA damage induced by 5-fluorouridine | Potency, µM (doses to about 46.1 µM), inactives show at the top dose activity change, negative = inhibition, usual class: inhibitors | 2.3% of 330,000 active | AID 504467; also: potency is read from the fitted curve at half-maximal effect; nearly all actives have a fitted effect of over 55% in size
#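 Luminescence from the luciferase reporter, measured 30 min after ONE-Glo reagent at room temperature, was the read-out. Beforehand, 2,000 cells per well were exposed for 16 hr at 37 °C to 5-fluorouridine together with compound or vehicle.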
# TSHR antagonist: antagonists of human thyroid stimulating hormone receptor | AID 504810 | 0.2% of 330,000 active | TSHR-expressing cells, TSH-stimulated cAMP HTRF, 2 h; stronger effect = lower value | activity change, negative = inhibition, % at 11.5 µM | P16473;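 active = activity change below a set negative limit, meaning inhibition stronger than a set level, cut at about -70% in these data; inconclusive = activity change between two set negative limits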
#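 Read-out is FRET at 665 nm (cryptate excitation 337 nm) from a cryptate-tagged anti-cAMP antibody, competed by cell cAMP against cAMP-d2. Compounds are tested on freshly harvested TSHR cells challenged with 4nM TSH (EC80) for 2 hours at 37 deg C.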
# Active calls of the source: *; ? = inconclusive; . = no result shown; ! = not active in a repeat. Unless noted, calls follow the shape of the dose curve; as a rule, active = well fitted curve in the direction sought with a large enough effect; inconclusive = small, poorly fitted or top-dose-only effect, or another doubt; inactive = no such curve, though single readings can be large; an effect the other way counts as inactive or inconclusive. % is scaled to controls: 0 for no effect and ±100 for the full control effect.
SMILES,Gal4-VP16 FLuc,FBPA coupling cs,RORg inh,ELG1 DNA repair,TSHR antagonist
CN1c2cccc3cccc(c23)N(C)C1(C)C,3%,-33*,-30%,-1%,15
O=C(NC(=S)Nc1ccc(C(F)(F)F)cc1)c1csnn1,?,2,7.9µM*,12%,-10
COc1ccc(/C=C/C(=O)N2CCN(C)CC2)cc1OC,2%,-3,?,0%,-122*
CC(C)C[C@H](NC(=O)[C@H](CC(C)C)NC(=O)[C@H](Cc1ccc(O)cc1)NC(=O)CNC(=O)[C@H](C)NC(=O)[C@H](CO)NC(=O)[C@H](CC(N)=O)NC(=O)[C@H](CC(C)C)NC(=O)[C@@H](NC(=O)[C@H](Cc1c[nH]c2ccccc12)NC(=O)CN)[C@@H](C)O)C(=O)NCC(=O)N1CCC[C@H]1C(=O)N1CCC[C@H]1C(=O)N1CCC[C@H]1C(=O)NCC(=O)N[C@@H](Cc1ccccc1)C(=O)N[C@@H](CO)C(=O)N1CCC[C@H]1C(=O)N[C@@H](Cc1ccccc1)C(=O)N[C@@H](CCCNC(=N)N)C(N)=O,-4%,4,7%,.,.
c1ccncc1,-6%,.,12%,.,.
O=C(Cn1c2ccccc2c2nc3n(c(=O)c21)CCCS3)Nc1ccccc1,-9%,.,29%,5.2µM*,4
CN(C)C(=O)c1cc(C(=O)c2ccccc2F)c[nH]1,2%,0,16%,?,3
c1ccc2c(c1)Cn1nc(Cc3nc4c(s3)CCCC4)nc1-2,0%,0,14µM*,?,-4
S=C(NC1CCCCC1)N1CCOCCOCCN(C(=S)NC2CCCCC2)CCOCC1,?,0,11µM*,-29%,-4
COc1ccc(OCCCn2cc(/C=C3/C(=N)N4C=C(C)SC4=NC3=O)c3ccccc32)cc1,1.6µM*,0,0.79µM*,?,-12
CC(=O)c1ccc(N2CCN(C(=O)CCCn3c(=S)[nH]c4cc5c(cc4c3=O)OCO5)CC2)cc1,?,1,11µM*,18µM*,-24
COc1cc(C)ccc1N(CCCN1C(=O)c2cccc3cccc(c23)C1=O)C(=O)c1cccs1,-11%,5,13%,21µM*,-2
COc1ccc2ccccc2c1C1NC(=O)NC(C)=C1[N+](=O)[O-] (stereo unspecified),11µM*,0,-36%,-1%,-2
CCCOc1cccc(C2C(C(=O)c3ccc(C)o3)=C(O)C(=O)N2CCN2CCOCC2)c1 (stereo unspecified),3%,0,5%,-4%,-8
Cc1ccc(C(=O)Nc2ccc(C)c(S(=O)(=O)Nc3ccccc3Cl)c2)s1,-29%,2,?,21µM*,?
CSc1ccc(S(=O)(=O)NCC(=O)OCC(=O)N2CCCC2=O)cc1[N+](=O)[O-],.,.,.,16%,-21
CCOC(=O)c1ccc(NC(=O)c2cccc(S(=O)(=O)N3c4ccccc4CC3C)c2)s1 (stereo unspecified),?,-5,?,21µM*,-16
O=C(CSc1nnc2c3ccccc3c3ccccc3c2n1)Nc1ccccc1,-2%,-44*,-3%,3%,-5
O=C(CNc1cccc([N+](=O)[O-])c1)N1CCN(S(=O)(=O)c2ccc(Cl)cc2)CC1,.,.,.,-11%,-10
CCC(=O)Nc1nc2ccc(NC(C)=O)cc2s1,14%,0,8%,?,-1
COC(=O)COc1c(Cl)cc(Cl)c2ccc(C)nc12,22µM*,-3,?,?,5
O=C(Cn1cnc([N+](=O)[O-])n1)N/N=C/c1ccccc1O,?,2,7.1µM*,-23%,0
COc1ccccc1OCC(=O)OC/C(O)=C(\C#N)c1nc2ccccc2[nH]1,-5%,-24,11%,?,18
COc1ccc(CCC(=O)NNC(=O)c2ccc(F)cc2)cc1,-9%,0,-15%,?,-9
COc1cc(OC)c2c(=O)c(O)c(-c3ccc(OC)c(OC)c3)oc2c1,?,-2,2.8µM*,.,.
SMILES,Gal4-VP16 FLuc,FBPA coupling cs,RORg inh,ELG1 DNA repair,TSHR antagonist
Cc1ccc(S(=O)(=O)N2CCCC(C(=O)N3CCN(c4ccccc4)CC3)C2)cc1 (stereo unspecified),.,0,.,21µM*,-17
COc1cccc(/C(O)=C/c2nc3ccc(C(=O)NCCc4ccc(Cl)cc4)cc3[nH]c2=O)c1,14µM*,1,?,?,2
CC(C)c1ccc(-c2nn(-c3ccccc3)cc2C(=O)NCC2CCCO2)cc1 (stereo unspecified),.,.,.,?,-21
O=c1[nH]c(Cl)nc2c1ncn2C1OC(CO)C(O)C1O (stereo unspecified),2%,2,-7%,.,.
COc1cccc(/C=N/NC(=S)Nc2cccc(C(=O)O)c2)c1,-16%,4,10µM*,?,-16
COc1ccc(CC2S/C(=N/N=C/c3ccccc3O)NC2=O)cc1 (stereo unspecified),?,2,5.6µM*,?,-8
Cc1cccc(NC(=O)c2nc[nH]c2C(=O)NCCCCNC(=O)c2[nH]cnc2C(=O)Nc2cccc(C)c2)c1,.,.,.,5.2µM*,3

# Assay outcomes deposited in PubChem by National Center for Advancing Translational Sciences (NCATS).
